Assay outcomes: PubChem BioAssay, National Center for Advancing Translational Sciences (NCATS)
Sampled rows, rich in hits. Any-hit rate of the full collection: about 7.3%.
Vaccinia mCherry = vaccinia inhibition (mCherry reporter) | Vaccinia virus mCherry reporter infection, fluorescence | Potency, µM (doses to about 36.5 µM), inactives show at the highest dose activity change, negative = inhibition, actives largely listed as inhibitors | 310,000 compounds, 0.63% hits | AID 720579; calls by dose curve; tested in A549 cells; further: potency means the concentration at half of the fitted maximal effect; nearly all actives have a fitted effect of over 35% in size
FMDV inh = antivirals against foot and mouth disease virus. Potency, µM (titrated, usually from 57.9 µM), for inactives: at the top dose activity change, negative = inhibition, usual class: inhibitors. 410,000 compounds, 1.2% hits. AID 1159524. FMDV antiviral cell-based qHTS; calls by dose curve; tested in HEK293T cells; further: read-out not given here; potency means the concentration at half of the fitted maximal effect; nearly all actives have a fitted effect of over 45% in size
HCV inh = blocks hepatitis C virus; AID 651820; Huh7.5.1 HCVcc-Cre infection, luciferase reporter, 44 h; 340,000 compounds, 3.4% hits; Potency, µM (doses to about 41.8 µM), for inactives: at the highest dose activity change, negative = inhibition, usual class: inhibitors; active means well fitted inhibition curve with a large enough effect; inconclusive means small, poorly fitted or top-dose-only effect, or another doubt; inactive means no such curve, though single readings can be large or run the other way; further: potency means the concentration at half of the fitted maximal effect
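A cell-based infection assay in which seeded cells (1,000 per well) receive test compound after 4 h, are inoculated with HCVcc-Cre at approximately 0.5 moi, and are incubated 44 h before luminescence detection.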
Vaccinia Venus = vaccinia inhibition (Venus reporter); Vaccinia virus Venus reporter expression, fluorescence; Potency, µM (doses to about 36.5 µM), for the others: at the highest dose activity change, negative = inhibition, hits mostly inhibitors; 330,000 compounds, 0.46% hits; calls by dose curve; tested in A549 cells; further: potency means the concentration at half of the fitted maximal effect; nearly all actives have a fitted effect of over 30% in size
HCMV antiviral = human cytomegalovirus inhibition | AID 1259415 | activity change, negative = inhibition, % at 57.5 µM | HFF cells, HCMV-luciferase reporter, 72 h; stronger effect = lower value | 410,000 compounds, 4.5% hits; in the data active means activity change below about -60%; inconclusive means no clear call, values can overlap the other calls; inactive means above about -39%
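Steps: HFFs plated, 16 h 37C; compounds added; HCMV-luciferase added to MOI 1 PFU/cell; 72 h 37C; OneGlo reagent, 5 min room temperature; luminescence read, normalized to controls.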
Active calls of the source: *; i = inactive; ? = inconclusive; . = not tested or not shown. On the % scale 0 is the no-effect control and ±100 the full control effect.

SMILES	Vaccinia mCherry	FMDV inh	HCV inh	Vaccinia Venus	HCMV antiviral
COc1c(N2CCN[C@H](C)C2)c(F)cc2c(=O)c(C(=O)O)cn(C3CC3)c12	-6%	-16%	14%	-7%	.
CCc1ccc(-c2cc(C)no2)cc1S(=O)(=O)N1CCN(c2ccccn2)CC1	-7%	?	?	-2%	0
CC(O)(c1ccncc1)c1nc(-c2cccc(C(F)(F)F)c2)cs1 (centres undefined)	-3%	?	.	-27%	-69*
COC1=CC(=O)c2nc(Cl)ccc2C1=O	?	10µM*	.	?	-101*
Cc1cccn2c(=O)c(/C=C(\C#N)C(=O)NC3CCS(=O)(=O)C3)c(N3CCC(C)CC3)nc12 (centres undefined)	i	-14%	5%	-16%	2
Cc1cccc(Nc2cc(C)nc3ccccc23)c1	-20%	-24%	?	-18%	?
O=C(CSc1nc(-c2cccs2)cc(C(F)(F)F)n1)Nc1cc(OCC(F)(F)C(F)F)cc([N+](=O)[O-])c1	-9%	?	3.5µM*	-28%	-1
Cc1cc(C)c2nc(N(CCCN(C)C)C(=O)c3ccc4c(c3)CCCC4)sc2c1	-10%	?	7.1µM*	-19%	?
Cc1cc(C(=O)CSc2nc3ccccc3c(=O)n2C)c(C)n1Cc1ccc2c(c1)OCO2	.	?	1.6µM*	.	-11
CCCN(CC(=O)Nc1ccccc1C)C(=O)CSc1ccccc1C	.	0%	5%	.	0
O=C(OCC(=O)N1CCOCC1)c1ccccc1OCc1ccccc1	.	5%	16%	.	-5
Cc1cc(N2CCC(C)CC2)n2nc(C)c(-c3ccccc3)c2n1	.	-24%	-19%	.	22
Cc1c(CN(C)C(=O)CSc2nc(-c3ccco3)cc(C(F)(F)F)n2)cnn1C	-16%	.	-13%	-15%	8
O=[N+]([O-])c1ccc(S(=O)(=O)N(CC(O)CN2CCCCC2)c2ccccc2)cc1 (centres undefined)	-1%	3%	?	-1%	-9
COc1ccccc1N(CN1C(=O)c2ccccc2C1=O)C(=O)c1cccc(C)c1	i	?	15%	-8%	?
COc1cc(C(O)c2nc(-c3cc4ccccc4o3)cs2)ccc1F (centres undefined)	i	-8%	.	-17%	-77*
COc1ccc(-c2cc3nc(C)c(CCC(=O)N4CCN(c5cc(C)ccc5C)CC4)c(C)n3n2)c(OC)c1	?	28µM*	.	?	2
CCOc1cc(C=C2C(=O)NC(=O)NC2=O)cc([N+](=O)[O-])c1O	.	.	.	.	-28
O=C(COc1ccccc1F)Nc1ccc(N2CCOCC2)cc1N1CCOCC1	-16%	9%	-4%	-6%	-3
Cc1cc(C)c(C(=O)/C=C/c2ccc(C(C)C)cc2)c(=O)[nH]1	5µM*	32µM*	-10%	?	-103*
CC(=O)c1ccc(N2CCN(C(=O)Nc3ccc(C(C)C)cc3)CC2)cc1	?	14µM*	3.2µM*	-28%	-82*
CC(=O)OCc1c(-c2ccccc2)c2cc([N+](=O)[O-])ccc2n1C	-14%	-26%	13µM*	-20%	-77*
Cc1cccc(NC(=O)CN2CCN(C(=O)CNC(=O)c3ccc(-c4ccccc4)cc3)CC2)c1C	-11%	20µM*	.	?	?
O=C(Nc1ccc(-c2noc(CCc3ccccc3)n2)cc1)c1cccnc1	.	?	11µM*	?	?
CCOC(=O)Cn1c(S(=O)(=O)Cc2cccc(F)c2)nc(-c2ccccc2)c1-c1ccccc1	.	-15%	?	.	?
SMILES	Vaccinia mCherry	FMDV inh	HCV inh	Vaccinia Venus	HCMV antiviral
O=C(CCCNC(=O)c1ccc(Cl)cc1)Nc1ccc(F)c(S(=O)(=O)N2CCOCC2)c1	.	-9%	-8%	.	-10
CCOc1ccccc1NC(=O)c1ccc2c(Cl)c3c(nc2c1)CCC3	-24%	29%	.	-16%	31
Cn1c(=O)n(CCc2ccccc2)c(=O)c2c1nc1n2CCCN1CCc1ccccc1	.	?	?	-31%	-3
Cc1cc(C)c(NC(=O)Cn2nc3c(cc2=O)CCCC3)c(C)c1	-11%	-11%	.	1%	13
COc1cccc(-c2cc3nc(C)cc(N4CCN(C(=O)c5ccoc5)CC4)n3n2)c1	i	-27%	.	-17%	-15
CCOc1ccc(Nc2nc3cc(S(=O)(=O)N(CC)CC)ccc3o2)cc1	?	-20%	10µM*	?	.
CC(C)NC(=O)N1CC[C@@]2(CCCN(C(=O)Oc3ccccc3)C2)C1	.	-7%	.	.	.
CC1=C(C)C(=O)C(N2CCOCC2)=CC1=O	.	0%	30%	.	-68*
Cc1ccc(-n2cc(CN3CCC(CO)(Cc4cccc(C(F)(F)F)c4)CC3)cn2)cc1	?	?	11µM*	11µM*	-99*
COc1ccc(-c2cc(C)no2)cc1S(=O)(=O)N1CCN(C(=O)c2ccco2)CC1	.	-10%	-21%	.	14
Cc1cccc(S(=O)(=O)c2c(N)n(/N=C/c3cccnc3)c3nc4ccccc4nc23)c1	-14%	.	?	-14%	?
Cc1ccc(CNC(=O)c2ccc3c(c2)nc(C)n3-c2cccc(F)c2)cc1	-8%	9%	.	3%	-77*
C(=N\N1CCN(C2c3ccccc3-c3ccccc32)CC1)/c1ccncc1	.	0%	15%	-13%	-8
CCN1C(=O)c2ccccc2Sc2ccc(NC(=O)Nc3cc(C)cc(C)c3)cc21	?	?	.	?	-99*
CCc1cccc(NC(=O)Cn2c(=O)n(-c3ccccc3C)c(=O)c3c2c2cc(C)ccc2n3C)c1	-8%	-17%	.	-5%	-11
CC(=O)OCCCNc1cc(Sc2ccc(Cl)cc2)c2nonc2c1[N+](=O)[O-]	-13%	32µM*	4%	-14%	32
N#CCCn1c(=O)c(-c2cc(F)cc(F)c2)nc2cnc(OCc3ccccc3)nc21	.	-21%	.	.	.
CC(=O)C(Sc1ccc2nnc(-c3ccc(C)cc3)n2n1)C(C)=O	?	-11%	-10%	-4%	-3
O=C1CC2(CCCC2)C(=O)N1CN1CCN(S(=O)(=O)c2ccc(Cl)c(Cl)c2)CC1	-1%	0%	?	-7%	-19
CCCCC(=O)Nc1nc(C)c(C(C)=O)s1	-9%	28%	-26%	-11%	162
COc1cc(NC(=O)c2cccc(C)c2)ccc1NC(=O)c1cc2ccccc2o1	?	-21%	?	8.9µM*	-87*
COc1ccc(NS(=O)(=O)c2ccc(N3CCCC3)c(NC(=S)Nc3ccc(SC(F)F)cc3)c2)cc1	?	-14%	22µM*	-13%	-28
COc1ccc2[nH]c(=O)c(C(c3nnnn3C(C)(C)C)N(Cc3ccco3)CC3CCCO3)cc2c1 (centres undefined)	-4%	3%	13%	-16%	-31
C=CCNC(=O)[C@@]1(Sc2ccc(OC)cc2)CC(=O)N[C@@H]1c1ccc(OC)cc1	.	.	.	.	-24
Cc1ccc(S(=O)(=O)N2[C@@H](c3ccc(Cl)cc3)C(C(=O)O)=CC[C@H]2c2ccc(Cl)c(Cl)c2)cc1	?	-25%	15%	-25%	-64*
